Data on eight compounds can be found in PubChem BioAssay (NCI).

Common to all, as to experiment: NCI-60 one-dose screen, 48 h (100 = growth as untreated, 0 = no growth, -100 = all killed)
For one assay, the system named is HT29 colon. The note with it: 10 µM.
The test system of the next assay is SNB-75 CNS. The note with it: 10 µM.
In a further assay the test system is SNB-19 CNS. The note with it: 10 µM.
The next assay deals with U251 CNS. The note with it: 10 µM.
A further assay relates to PC-3 prostate. The note with it: 10 µM.
A further assay relates to SK-MEL-5 melanoma. The note with it: 10 µM.
A further assay concerns UACC-62 melanoma. The note with it: 10 µM unless noted.
The subject of another assay is LOX IMVI melanoma. The note with it: 10 µM.
Another assay relates to SK-MEL-28 melanoma. The note with it: 10 µM.
Another assay deals with SK-MEL-2 melanoma. The note with it: 10 µM.
The test system of the next assay is UO-31 renal. The note with it: 10 µM.
In the next assay the test system is TK-10 renal. The note with it: 10 µM unless noted.
For the next assay, the system named is ACHN renal. The note with it: 10 µM.
The test system of the next assay is HL-60(TB) leukemia. The note with it: 10 µM.
Another assay concerns CCRF-CEM leukemia. The note with it: 10 µM.
A further assay concerns SN12C renal. The note with it: 10 µM.
For another assay, the system named is EKVX NSCLC. The note with it: 10 µM.
The subject of a further assay is CAKI-1 renal. The note with it: 10 µM.
A further assay relates to A498 renal. The note with it: 10 µM.

“And” between values parts separate entries of the source, which are not always exact repeats. Identical values can stand only once. About 83,000 compounds went through this panel and 20% of them were active in at least one assay; those are over-represented in the sample as a whole.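 The test compound was applied at a single concentration to cells in 96-well plates for 48 hours, and percent growth was recorded.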 The source made the active and inactive calls. How the source made its calls: active means growth percent below 10; inactive means the rest.

`N#CCc1ccccc1`: the growth is 114% (inactive) with HT29 colon; 105% (inactive) with SNB-75 CNS; 98.6% (inactive) in the assay on SNB-19 CNS; 95.8% (inactive) in the assay on U251 CNS; 96.9% (inactive) with PC-3 prostate; 99.4% (inactive) with SK-MEL-5 melanoma. The growth in the assay with UACC-62 melanoma was 102% (inactive); in the assay with LOX IMVI melanoma, 94.1% (inactive); with SK-MEL-28 melanoma it was 106% (inactive); with SK-MEL-2 melanoma it was 99.9% (inactive); in the assay with UO-31 renal it was 93% (inactive); in the assay on TK-10 renal it was 108% (inactive). Besides, the growth was 108% (inactive) in the assay on ACHN renal, 105% (inactive) in the assay with HL-60(TB) leukemia and 97.3% (inactive) in the assay with CCRF-CEM leukemia.
For `[Cl][Sn]([c]1ccccc1)([c]1ccccc1)[c]1ccccc1`, the growth in the assay on HT29 colon was -81.4% (active); in the assay on SNB-75 CNS it was -98.6% (active); with SNB-19 CNS, -76.5% (active); in the assay on U251 CNS, -98.6% (active); in the assay on PC-3 prostate, -72.9% (active); with SK-MEL-5 melanoma, -88.7% (active). Moreover, the growth with UACC-62 melanoma is -75.4% (active); in the assay with LOX IMVI melanoma, -76.1% (active); in the assay on SK-MEL-28 melanoma, -85% (active); with SK-MEL-2 melanoma, -62.9% (active); with SN12C renal, -28.9% (active); with UO-31 renal, -87.9% (active). Also, the growth with TK-10 renal is -92.7% (active); in the assay with ACHN renal, -89.2% (active); in the assay on HL-60(TB) leukemia, -25.3% (active); with CCRF-CEM leukemia, -46% (active).
Consider `CC(=O)[O][Hg][c]1c(C)c(C)cc(C)c1C`, for which the growth with HT29 colon is -62.1% (active); in the assay on SNB-75 CNS, -81.2% (active); in the assay with SNB-19 CNS it was 39.8% (inactive); with U251 CNS, -97.3% (active); in the assay with PC-3 prostate, -77.3% (active); in the assay on SK-MEL-5 melanoma, -57.5% (active). Further, the growth was -26.1% (active) in the assay on UACC-62 melanoma; -95.3% (active) with LOX IMVI melanoma; -37.9% (active) in the assay on SK-MEL-28 melanoma; -48.3% (active) with SK-MEL-2 melanoma; -62.9% (active) in the assay on EKVX NSCLC; -86.2% (active) in the assay on UO-31 renal. In addition, the growth in the assay on TK-10 renal was -82.6% (active); in the assay with ACHN renal, 34.1% (inactive); in the assay with HL-60(TB) leukemia it was -13.1% (active); in the assay on CCRF-CEM leukemia, 3.85% (active).
Take `COc1cc(/C=C/[N+](=O)[O-])cc(Br)c1OC`: the growth was 19.5% (inactive) with SNB-75 CNS; 49% (inactive) with SNB-19 CNS; -21.2% (active) in the assay with U251 CNS; 31.1% (inactive) with PC-3 prostate; 24.5% (inactive) in the assay with SK-MEL-5 melanoma; -5.62% (active) in the assay on UACC-62 melanoma. For the same compound, the growth is -100% (active) in the assay with LOX IMVI melanoma; -19.8% (active) with SK-MEL-28 melanoma; 103% (inactive) with EKVX NSCLC; 28.7% (inactive) in the assay on SN12C renal; -1.36% (active) with UO-31 renal; -38.1% (active) in the assay on TK-10 renal. The growth is 60.7% (inactive) in the assay with ACHN renal, 0.838% (active) with HL-60(TB) leukemia and 6.59% (active) in the assay with CCRF-CEM leukemia.
Turning to `CCOC(=O)c1[nH]cnc1/N=N/N(C)N`, the growth in the assay with UACC-62 melanoma was 75.8% [100 µM] (inactive) and -1.61% [100 µM] (active); with TK-10 renal, 99.8% [100 µM] (inactive) and -100% [100 µM] (active).
Take `C[C@H]1CC[C@@]2(NC1)O[C@H]1C[C@H]3[C@@H]4CC[C@H]5C[C@@H](O)CC[C@]5(C)[C@H]4CC[C@]3(C)[C@H]1[C@@H]2C`: the growth was 8.84% [100 µM] (active) and 2.39% [100 µM] (active) with UACC-62 melanoma; 25.1% [100 µM] (inactive) and -60.4% [100 µM] (active) in the assay on TK-10 renal.
Regarding `O=C(CCl)Nc1ccc(Cl)cc1`, the growth was 41.2% (inactive) in the assay with HT29 colon; 62.4% (inactive) in the assay on SNB-75 CNS; 79.1% (inactive) with SNB-19 CNS; 0.303% (active) in the assay with U251 CNS; 62.9% (inactive) in the assay on PC-3 prostate; 30.3% (inactive) with SK-MEL-5 melanoma. Moreover, the growth in the assay on UACC-62 melanoma is 47.1% (inactive); in the assay with LOX IMVI melanoma, 38.3% (inactive); in the assay with SK-MEL-28 melanoma, 69.5% (inactive); in the assay on EKVX NSCLC, 101% (inactive); in the assay with SN12C renal, 35.8% (inactive); with UO-31 renal, 79.7% (inactive). Further, the growth was 66.7% (inactive) in the assay on TK-10 renal; 62.4% (inactive) in the assay on ACHN renal; -7.72% (active) with CAKI-1 renal; 66.3% (inactive) in the assay with HL-60(TB) leukemia; 26.3% (inactive) with CCRF-CEM leukemia.
As for `COC12C(COC(N)=O)C3=C(C(=O)C(C)=C(N)C3=O)N1CC1C2N1C` (centres undefined), the growth was 8.04% (active) with HT29 colon; 32.9% (inactive) in the assay on SNB-75 CNS; 39.1% (inactive) in the assay with SNB-19 CNS; 43% (inactive) in the assay on U251 CNS; 47% (inactive) in the assay with PC-3 prostate; 11.6% (inactive) in the assay on SK-MEL-5 melanoma. Also, the growth was 46.3% (inactive) in the assay with UACC-62 melanoma; 28.3% (inactive) in the assay with LOX IMVI melanoma; 91.4% (inactive) with SK-MEL-2 melanoma; 91.7% (inactive) with EKVX NSCLC; 32.7% (inactive) in the assay with UO-31 renal; 69.4% (inactive) with TK-10 renal. Moreover, the growth with ACHN renal was 10.8% (inactive); in the assay on A498 renal, 46.9% (inactive); with HL-60(TB) leukemia, -23.2% (active); with CCRF-CEM leukemia, 24.8% (inactive).
